Data: PubChem BioAssay (EPA / NIEHS)
“And” between values parts separate entries of the source, which are not always exact repeats. Equal entries are not always repeated. Records with an inconclusive call do not appear. More than one record can exist for a structure, and the calls need not agree. The source made the active and inactive calls. Rule for the calls, unless noted: active = hit-call score of the fitted dose curve at least 0.9, where 1 is the maximum; inconclusive = response in the unintended direction; inactive = score below 0.9.

Key:
[1] = Tanguay_ZF_120hpf_PIG_legacy: (Legacy) Oregon State University Tanguay Lab 120 Hour Post-fertilization zebrafish Assay for Pigmentation Malformation (AID 2283650)
How it was run: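 Endpoint is incidence of abnormal pigmentation at 120 hpf in dechorionated 5D zebrafish exposed singly from 6 hpf at 28C, DMSO vehicle at 0.64%. Embryos dying by 24 or 120 hpf are excluded from scoring.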

[2] = Tanguay_ZF_120hpf_CIRC_legacy: (Legacy) Oregon State University Tanguay Lab 120 Hour Post-fertilization zebrafish Assay for Circulatory Malformation (AID 2283651)
How it was run: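 Embryos are dechorionated at 4 hpf, plated one per well at 6 hpf, then held under static exposure at 28C until 120 hpf. Malformations are recorded as binary calls; mortality excludes other endpoints.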

[3] = Tanguay_ZF_120hpf_SWIM_legacy: (Legacy) Oregon State University Tanguay Lab 120 Hour Post-fertilization zebrafish Assay for Swim Bladder Malformation (AID 2283654);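 note: swim bladder malformation in each larva scored yes or no under brightfield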
How it was run: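 Static waterborne exposure of single dechorionated Tropical 5D zebrafish embryos, 6–120 hpf, 28C, 0.64% DMSO final. Read-out: swim bladder malformation, present/absent, relative to DMSO negative control; trimethyltin chloride 5uM served as positive control.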

[4] = Tanguay_ZF_120hpf_TRUN_legacy: (Legacy) Oregon State University Tanguay Lab 120 Hour Post-fertilization zebrafish Assay for Truncated Body (AID 2283655)
How it was run: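 Single dechorionated zebrafish embryos received test chemical from 6 hpf in 0.64% DMSO, kept at 28C. At 120 hpf, brightfield inspection noted any truncated body.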

[5] = Tanguay_ZF_120hpf_NC_legacy: (Legacy) Oregon State University Tanguay Lab 120 Hour Post-fertilization zebrafish Assay for Notochord and Tail Malformation (AID 2283656)
How it was run: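 Binary scoring of notochord distortion by brightfield microscopy; embryos dying were not scored. Wild-type Tropical 5D embryos, chorion removed, exposed singly and statically from 6 to 120 hpf, 28C, sealed, 0.64% DMSO.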

[6] = read-out: solute carrier (SLC10A1), SLC10A1 (gene 6554); experiment: LTEA_HepaRG_SLC10A1: Life Technologies and Expression Analysis (LTEA) Assay for solute carrier (SLC10A1) using HepaRG (AID 2283657; active = hit-call score of the fitted dose curve at least 0.9, where 1 is the maximum; inactive = score below 0.9); settings: mRNA level, 48 h; actives raise or lower the signal
How it was run: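 Cryopreserved HepaRG cells are thawed, plated and cultured 48 h; medium is then switched to serum-free induction medium and chemicals added (8 points, max 100 uM, 0.5% DMSO). After 48 h, RNA is isolated and SLC10A1 quantified by qRT-PCR.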

[7] = read-out: matrix metalloproteinase-1 (MMP1), MMP1 (gene 4312); experiment: LTEA_HepaRG_MMP1: Life Technologies and Expression Analysis (LTEA) Assay for matrix metalloproteinase-1 (MMP1) using HepaRG (AID 2283658; active = hit-call score of the fitted dose curve at least 0.9, where 1 is the maximum; inactive = score below 0.9); settings: mRNA level, 48 h; actives raise or lower the signal
How it was run: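 In this screen, human liver HepaRG cultures receive each chemical in duplicate for 48 h (top 100 uM, 0.5% DMSO). MMP1 expression is then quantified by TaqMan qRT-PCR with ACTB/GAPDH/POLR2A normalization.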

[8] = read-out: ABC Transporter (ABCB1), ABCB1 (gene 5243); experiment: CLD_ABCB1_6hr: CellzDirect (CLD) Gene Expression Assay for ABC Transporter (ABCB1) at 6 hours (AID 2283659);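 note: hits raise ABCB1 transcript above the DMSO vehicle baseline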
How it was run: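 ABCB1 transcript measured by quantitative nuclease protection assay, chemiluminescent read-out, 6 h after dosing human hepatocyte cultures (0.2% DMSO vehicle, daily redosing). Activity fitted as increase over DMSO baseline; cytotoxicity flagged by phase-contrast morphology.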

[9] = read-out: xenobiotic metabolism (CYP1A1), CYP1A1 (gene 1543); experiment: CLD_CYP1A1_6hr: CellzDirect (CLD) Gene Expression Assay for xenobiotic metabolism (CYP1A1) at 6 hours (AID 2283661);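 for AC50: potency for transcript induction above DMSO vehicle baseline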
How it was run: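 Read-out 6 h post-dose: qNPA chemiluminescent quantitation of transcript induction against 0.2% DMSO. Cells were cultured primary human hepatocytes from two separate donor preparations; phase-contrast morphology annotated apparent cytotoxicity.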

[10] = read-out: alkyl and aryl transferase (GSTA2), GSTA2 (gene 2939); experiment: CLD_GSTA2_6hr: CellzDirect (CLD) Gene Expression Assay for alkyl and aryl transferase (GSTA2) at 6 hours (AID 2283666)
How it was run: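 GSTA2 transcript induction at 6 h, quantified by nuclease protection (qNPA) with chemiluminescent detection, in human liver primary hepatocytes exposed to several compound concentrations with 0.2% DMSO as baseline; phase-contrast morphology annotated apparent cytotoxicity.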

[11] = read-out: sulfotransferase (SULT2A), SULT2A1 (gene 6822); experiment: CLD_SULT2A_6hr: CellzDirect (CLD) Gene Expression Assay for sulfotransferase (SULT2A) at 6 hours (AID 2283669);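 note: hits raise transcript level above the DMSO vehicle baseline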
How it was run: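 Measured 6 h after dosing, SULT2A1 mRNA in human hepatocyte lysates was quantified by S1 nuclease protection with chemiluminescent detection. Increases fitted against 0.2% DMSO vehicle baseline; phase-contrast cytotoxicity recorded yes/no.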

[12] = read-out: Cytochrome P450 (CYP24A1_1), CYP24A1 (gene 1591); experiment: LTEA_HepaRG_CYP24A1_1: Life Technologies and Expression Analysis (LTEA) Assay for Cytochrome P450 (CYP24A1_1) using HepaRG (AID 2283671; active = hit-call score of the fitted dose curve at least 0.9, where 1 is the maximum; inactive = score below 0.9); settings: mRNA level, 48 h; actives raise or lower the signal
How it was run: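 Cultures of human HepaRG were treated in duplicate for 48 h (0.5% DMSO vehicle, highest dose 100 uM). CYP24A1 mRNA by qRT-PCR, normalized to ACTB, GAPDH, POLR2A.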

[13] = read-out: kallikrein-3 (KLK3), KLK3 (gene 354); experiment: LTEA_HepaRG_KLK3: Life Technologies and Expression Analysis (LTEA) Assay for kallikrein-3 (KLK3) using HepaRG (AID 2283652; active = hit-call score of the fitted dose curve at least 0.9, where 1 is the maximum; inactive = score below 0.9); settings: mRNA level, 48 h; actives raise or lower the signal
How it was run: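 KLK3 transcript levels were measured by TaqMan qRT-PCR with normalisation to three housekeeping genes. HepaRG cultures received chemicals for 48 h at up to 100 uM (half-log, 8 points, 0.5% DMSO vehicle), fitted in both directions against DMSO.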

[14] = read-out: ABC Transporter (ABCB11), ABCB11 (gene 8647); experiment: CLD_ABCB11_6hr: CellzDirect (CLD) Gene Expression Assay for ABC Transporter (ABCB11) at 6 hours (AID 2283675);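 note: hits raise ABCB11 mRNA level so AC50 marks induction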
How it was run: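 Read-out was ABCB11 mRNA gain of signal by quantitative nuclease protection assay, relative to 0.2% DMSO vehicle, 6 h post-dose. Cells were primary human hepatocytes from two donors, treated across multiple concentrations; phase-contrast cytotoxicity noted yes/no.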

[15] = tested on: Thyroperoxidase (TPO), gene 54314; experiment: CCTE_Simmons_AUR_rTPO: CCTE's Amplex UltraRed Assay for Thyroperoxidase (TPO) Inhibition, Simmons Lab (AID 2283662);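 for AC50: potency for loss of signal meaning inhibition of peroxidase activity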
How it was run: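 Rat thyroid microsomes (5 ug protein) were incubated with test compound (8 concentrations, 5 nM–87.5 uM final, 0.5% DMSO), 25 uM Amplex UltraRed and 300 uM H2O2 in 200 mM phosphate buffer for 30 min at 37C in the dark; fluorescence read at 544/590 nm.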

[16] = CCTE_Simmons_CellTiterGLO_HEK293T: Viability Assessment in CCTE's Assays for Thyroperoxidase (TPO) Inhibition, Simmons Lab (AID 2283665);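 for AC50: cells exposed to compound for 24 h before readout; actives reduce ATP signal below DMSO vehicle meaning cytotoxicity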
How it was run: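 Cells were seeded overnight, then exposed to an eight-point series up to 87.5 uM final for 24 hours. CellTiter-Glo reagent was added and luminescence read after 20 min, giving ATP-based viability versus DMSO.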

[17] = read-out: organic anion transporter (SLCO1B1), SLCO1B1 (gene 10599); experiment: CLD_SLCO1B1_6hr: CellzDirect (CLD) Gene Expression Assay for organic anion transporter (SLCO1B1) at 6 hours (AID 2283668);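 note: active means mRNA induction above DMSO baseline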
How it was run: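 SLCO1B1 mRNA induction measured 6 h after dosing by quantitative nuclease protection with chemiluminescent read-out, in human primary hepatocyte cultures given chemicals at several concentrations (vehicle 0.2% DMSO). Increase over DMSO baseline fitted; morphology-based cytotoxicity annotated yes/no.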

[18] = read-out: glucuronosyltransferase (UGT1A1), UGT1A1 (gene 54658); experiment: CLD_UGT1A1_6hr: CellzDirect (CLD) Gene Expression Assay for glucuronosyltransferase (UGT1A1) at 6 hours (AID 2283672)
How it was run: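 UGT1A1 mRNA induction, read by quantitative nuclease protection assay, 6 h after dosing primary human hepatocytes (two donors, 0.2% DMSO vehicle). Gain of signal fitted relative to vehicle.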

[19] = read-out: xenobiotic metabolism (CYP1A1), CYP1A1 (gene 1543); experiment: CLD_CYP1A1_24hr: CellzDirect (CLD) Gene Expression Assay for xenobiotic metabolism (CYP1A1) at 24 hours (AID 2283673);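 note: CYP1A1 mRNA level by quantitative nuclease protection with chemiluminescence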
How it was run: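 Transcript levels were read at 24 h by qNPA chemiluminescence in human liver primary cells. Cells got daily fresh dosing at multiple concentrations (vehicle 0.2% DMSO). Induction fitted upward against DMSO; phase-contrast cytotoxicity annotated.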

Measured: AC50

ClC1C(Cl)C(Cl)C(Cl)C(Cl)C1Cl (centres undefined)
inactive: [1] | [2] | [3] | [4] | [5] | [6] | [7] | [8] | [9] | [10] | [11] | [12]

CC1(C)C(C=C(Cl)Cl)C1C(=O)OC(C#N)c1ccc(F)c(Oc2ccccc2)c1 (centres undefined)
inactive: [1] | [2] | [13] | [3] | [4] | [7] | [8] | [10] | [11] | [12] | [14]
active: [6] 50 µM | [9] 20 µM

O=C(NC(=O)c1c(F)cccc1F)Nc1ccc(OC(F)(F)C(F)OC(F)(F)F)c(Cl)c1 (centres undefined)
inactive: [1] | [2] | [3] | [4] | [5] | [8] | [9] | [10] | [11] | [14]

COP(=S)(OC)Oc1ccc([N+](=O)[O-])cc1
inactive: [1] | [2] | [3] | [4] | [5] | [8] | [16] | [17] | [11] | [18]
active: [9] 2.88 µM | [15] 4.82 µM

CC(C)(C)C(O)C(Oc1ccc(Cl)cc1)n1cncn1 (centres undefined)
inactive: [1] | [2] | [3] | [4] | [5] | [8] | [10] | [11] | [14]
active: [1] 44.2 µM and 47.8 µM | [2] 40.6 µM | [3] 47.1 µM | [4] 32.2 µM and 47.2 µM | [9] 1.55 µM

CNC(=O)Oc1ccccc1OC(C)C
inactive: [1] | [2] | [3] | [4] | [5] | [8] | [9] | [17] | [11] | [19]

O=S(=O)(O)C(F)(F)C(F)(F)C(F)(F)C(F)(F)C(F)(F)C(F)(F)C(F)(F)C(F)(F)F
inactive: [1] | [2] | [3] | [4] | [5] | [9] | [15] | [11] | [19] | [14]
active: [1] 46.6 µM | [2] 42.5 µM | [4] 10.6 µM and 21.2 µM | [16] 64.1 µM and 57.1 µM

Clc1ccccc1-c1nnc(-c2ccccc2Cl)nn1
inactive: [1] | [2] | [3] | [4] | [5] | [8] | [9] | [10] | [11] | [14]

CC(C)N(C(=O)COc1nnc(C(F)(F)F)s1)c1ccc(F)cc1
inactive: [1] | [2] | [3] | [4] | [8] | [9] | [15] | [17] | [11]

CCOCN(C(=O)CCl)c1c(C)cccc1CC
active: [4] 47.5 µM
inactive: [1] | [2] | [3] | [5] | [8] | [9] | [10] | [17] | [11] | [14]

CC[C@H](C)[C@H]1O[C@]2(C=C[C@@H]1C)C[C@@H]1C[C@@H](C/C=C(\C)[C@@H](O[C@H]3C[C@H](OC)[C@@H](O[C@H]4C[C@H](OC)[C@@H](O)[C@H](C)O4)[C@H](C)O3)[C@@H](C)/C=C/C=C3\CO[C@@H]4[C@H](O)C(C)=C[C@@H](C(=O)O1)[C@]34O)O2 (tested in a mixture with another compound)
inactive: [1] | [2] | [3] | [4] | [5] | [8] | [17] | [11]
active: [14] 0.332 µM
